# CtBP-E1A inh: inhibitors of CtBP/E1A interaction; AlphaScreen GST-E1A/His-CtBP binding, 1536-well; stronger effect = lower value; activity change, % (no concentration beside the values); 340,000 tested, 0.49% active; AID 651724; in the data active means activity change below about -65%; inconclusive means mostly about -30% to -63%; further: on the % scale 0 is the no-effect control and ±100 the full control effect
#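 AlphaScreen with 125 nM GST-E1A and 125 nM His-CtBP (5X stocks) in Tris pH 8.0, 300 mM NaCl, BSA, Tween 20, TCEP. Compounds preincubated 2 h at 37 deg C, then glutathione donor/nickel acceptor beads added for 1 h at 37 deg C in dark.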
# HepG2 viability: counter-screen for TGF-b inhibitors: cytotoxicity in HepG2 cells | HepG2 CAGA-GFP viability, ATP luminescence, 18 h | Potency, µM (highest dose often 46.1 µM), inactives show at the highest dose activity change, negative = cytotoxicity, actives largely listed as cytotoxic | 410,000 tested, 0.76% active | AID 588856; further: potency means the concentration at half of the fitted maximal effect
#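 CellTiter-Glo luminescence gave cytotoxicity after 18 hours at 37 degrees C. The cells were HepG2 CAGA-GFP in 1% FBS DMEM, stimulated with 500 pg/mL TGF-beta after compound addition. %Activity was normalised to no-cell wells (complete cell-killing) and DMSO (no toxicity), and curves were fitted and classified.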
# ATXN2 expr inh: ATXN2 expression inhibition; Potency, µM (series often up to 57 µM), for the others: at the top dose activity change, negative = inhibition, actives largely listed as inhibitors; AID 1745845; 360,000 tested, 0.72% active; HEK-293 ATXN2-luciferase reporter, luminescence, 24 h; further: potency means the concentration at half of the fitted maximal effect; on the % scale 0 is the no-effect control and ±100 the full control effect; nearly all actives have a fitted effect of over 55% in size
#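 ATXN2-luciferase reporter cells (luciferase flanked by upstream and downstream ATXN2 gene portions) were treated 24 h at 37 °C with compounds at up to 57 uM. SteadyGlo luminescence gave expression; GF-AFC fluorescence gave viability.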
# TGFb SMAD3 inh: blocks TGF-b signaling. AID 588855. 410,000 tested, 1.2% active. Potency, µM (doses to about 46.1 µM), inactives show top-dose activity, negative = inhibition, hits mostly inhibitors. HepG2 CAGA-GFP TGF-b/SMAD3 reporter, GFP fluorescence, 18 h; TGF-beta stimulated, 500 pg/mL final; further: potency means the concentration at half of the fitted maximal effect; on the % scale 0 is the no-effect control and ±100 the full control effect; nearly all actives have a fitted effect of over 65% in size
#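 HEPG2 CAGA-GFP reporter cells (1000/well, DMEM with 1% FBS) received compounds, then recombinant TGF-beta at 500 pg/mL final for 18 hours at 37 degrees C. Per-cell GFP summed per well was normalised to unstimulated and stimulated DMSO controls before curve fitting.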
# ATXN viability: cell viability loss in ATXN counter-screen; S2 cells (HEK-293 line with an ATXN2-luciferase reporter) viability, CellTiter-Fluor protease fluorescence, 24 h; Potency, µM (highest dose often 56.7 µM), most hits filed as cytotoxic; 400,000 tested, 0.49% active; further: potency means the concentration at half of the fitted maximal effect; nearly all actives have a fitted effect of over 40% in size
# Six1-Eya2 blk: blocks human Six1 binding to Eya2. Q15475+O00167. AlphaScreen GST-Six1/His-Eya2 binding, biochemical; stronger effect = lower value. activity change, % (no concentration beside the values). 360,000 tested, 0.56% active. AID 651725; in the data active means activity change below about -65%; inconclusive means mostly about -30% to -63%; further: on the % scale 0 is the no-effect control and ±100 the full control effect
# Target sequence (O00167 whole entry, looked up): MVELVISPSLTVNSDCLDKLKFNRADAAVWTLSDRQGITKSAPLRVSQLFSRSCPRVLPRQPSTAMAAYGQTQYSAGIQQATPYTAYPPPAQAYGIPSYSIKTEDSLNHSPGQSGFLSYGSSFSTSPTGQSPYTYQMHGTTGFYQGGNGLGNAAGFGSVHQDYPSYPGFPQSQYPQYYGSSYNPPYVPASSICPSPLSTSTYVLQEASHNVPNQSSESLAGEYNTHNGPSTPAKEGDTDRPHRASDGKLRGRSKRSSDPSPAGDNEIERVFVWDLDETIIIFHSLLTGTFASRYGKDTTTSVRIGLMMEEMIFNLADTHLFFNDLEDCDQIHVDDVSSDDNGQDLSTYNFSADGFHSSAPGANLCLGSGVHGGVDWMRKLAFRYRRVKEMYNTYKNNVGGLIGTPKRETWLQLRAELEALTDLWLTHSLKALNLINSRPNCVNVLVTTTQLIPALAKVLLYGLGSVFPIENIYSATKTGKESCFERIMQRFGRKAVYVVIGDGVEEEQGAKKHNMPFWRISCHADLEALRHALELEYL
# Target sequence (Q15475 whole entry, looked up): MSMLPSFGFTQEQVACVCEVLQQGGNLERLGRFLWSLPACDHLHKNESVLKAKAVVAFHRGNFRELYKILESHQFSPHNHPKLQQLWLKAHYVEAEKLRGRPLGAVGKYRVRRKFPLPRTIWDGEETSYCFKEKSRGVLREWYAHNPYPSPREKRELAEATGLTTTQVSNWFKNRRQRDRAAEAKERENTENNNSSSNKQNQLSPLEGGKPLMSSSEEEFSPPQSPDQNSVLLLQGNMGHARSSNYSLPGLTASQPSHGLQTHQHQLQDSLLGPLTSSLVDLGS
#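 Homogeneous AlphaScreen proximity assay pairing GST-Six1 with His-tagged Eya2 (added as 5X mix: 250 nM and 500 nM) in 50 mM Tris pH 8.0, 300 mM NaCl, 1 mM TCEP. Glutathione donor and nickel acceptor beads; 1 h, 37 °C, dark.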
# * = called active by the depositor; i = inactive; ? = inconclusive; . = no result given. A selection: hits, their analogues and other compounds. The true share with any hit is near 2.8%. Unless noted, the call rests on the fitted dose curve; in most records, active means well fitted curve in the direction sought with a large enough effect; inconclusive means small, poorly fitted or top-dose-only effect, or another doubt; inactive means no such curve, though single readings can be large; an effect the other way counts as inactive or inconclusive.
SMILES,CtBP-E1A inh,HepG2 viability,ATXN2 expr inh,TGFb SMAD3 inh,ATXN viability,Six1-Eya2 blk
CC1CCCN(CCCNC(=O)c2ccc3c(c2)N(Cc2ccc(Cl)cc2)C(=O)c2ccccc2S3(=O)=O)C1 (stereo not drawn),.,20µM*,.,?,.,.
Cc1cccc(-n2ncc3c(NNC(=O)c4ccccc4Cl)ncnc32)c1,.,7.1%,?,31.3%,i,.
Cn1nc([N+](=O)[O-])nc1Sc1cccc2cccnc12,.,-2.6%,.,?,.,-90.1*
COc1ccc2oc(C(=O)Nc3ccc(S(=O)(=O)N(C)C4CCN(C)CC4)cc3)c(C)c2c1,-5.9,12.6µM*,?,?,?,-21.7
COc1cccc(/C=N/NC(=O)CNC(=O)c2cccs2)c1O,-89.2*,0.1%,?,-18.6%,i,-85.3*
CCCCCNc1ncnc2c(C)[nH]nc12,6.0,-5.1%,12.5%,7.9%,i,2.0
O=C(Nc1nc(-c2ccccn2)cs1)c1cc(S(=O)(=O)N2CCOCC2)ccc1F,?,10.6%,-5.2%,3.4%,i,-89.7*
CCN(CC(=O)Nc1ccc(NC(C)=O)cc1)c1ccc(C(F)(F)F)cn1,-9.4,3.55µM*,4.7%,3.4%,i,13.7
COc1ccc(NC(=O)CSC2=Nc3ccccc3C3=NC(Cc4ccccc4)C(=O)N23)cc1 (stereo not drawn),.,-16.4%,11.7%,0.9%,?,.
COc1ccc(C=Cc2cc(OC)c(OC)c(OC)c2)cc1NC(=O)[C@H](N)CO,.,.,-11.2%,.,.,.
COc1ccc(Cc2c(-c3ccco3)nc3c(C)cc(Br)cn23)c(C)c1,2.4,-17.2%,-26.3%,?,?,-0.9
CCOC(=O)c1ccc(N2C(=O)c3[nH]nc(-c4ccccc4)c3C2c2cccs2)cc1 (stereo not drawn),.,-45.9%,.,7.08µM*,.,.
Cc1ccc(CNc2ncnc3c2c(-c2ccccc2)cn3-c2cccc(Cl)c2)cc1,.,-13.7%,.,-3.9%,.,.
O=C(NCc1cccc(Cl)c1)c1cccc2c(-c3cccnc3)coc12,-20.9,-44.1%,28.2µM*,?,20µM*,?
COc1ccc(CCNC(c2ccc(F)cc2)c2nnc(-c3ccccc3Cl)o2)cc1OC (stereo not drawn),.,-19.8%,-32.9%,17.8µM*,?,.
O=C(NCCC1=CCCCC1)C1CC(=O)N(C2CCCCC2)C1 (stereo not drawn),8.5,4.5%,5.4%,2.82µM*,i,-0.3
CC(=O)CCS(=O)(=O)c1ccc(Oc2ccc(S(=O)(=O)CCC(C)=O)cc2)cc1,-0.2,5.62µM*,25.7%,?,i,2.5
CCC(=O)Nc1cc2c(cc1Cl)-c1ccccc1C2,1.9,12.6µM*,45.4%,16.6%,i,-8.7
O=C(O)c1cccc(COc2ccccc2Cl)c1,5.5,-27.3%,0.708µM*,0.2%,i,0.2
COC(=O)CC(NC1CCN(c2nc(C)c3cc4c(cc3n2)CCC4)CC1)C(=O)OC (stereo not drawn),.,.,.,.,i,.
CCN(CC)C(=O)c1sc(NC(=O)Cc2cccs2)c(C#N)c1C,16.3,-1.0%,1.2%,-0.9%,i,2.7
COc1ccccc1N1CCN(C(=O)c2cc3c(C)nc4ccccc4c3o2)CC1,-28.2,-20.3%,20µM*,?,?,-17.9
CCN(CC)c1cc(C)c2cc(NC(=O)c3cc(OC)cc(OC)c3)ccc2n1,.,-26.7%,17.8µM*,?,.,.
Cc1ccc(-c2ccc(C(=O)Nc3ccccc3)o2)c2ccccc12,-1.3,-9.8%,-8.2%,?,i,-7.2
CC1CCN(C(=O)CSc2c3c(nc4ccc(Cl)cc24)CCCC3)CC1,.,-29.4%,.,15.8µM*,.,.
O=C1c2cccc3c([N+](=O)[O-])ccc(c23)C(=O)N1c1ccccn1,-3.7,-103.8%,14.1µM*,0.0%,.,-11.0
O=C(C1CC1)N1CC[C@@H](Cn2c(-c3ccc(-c4ccc5occc5c4)cc3)nc3cnccc32)C1,.,.,-18.6%,.,.,.
